# Source: PubChem BioAssay
# KDM5B inhibitor = KDM5B demethylase inhibition; KDM5B demethylase, FDH-coupled NADH fluorescence (FDH is formaldehyde dehydrogenase); Potency, µM (titrated, usually from 57.7 µM), actives largely listed as inhibitors; 220,000 tested, 2.6% active; AID 1347165; active = well fitted inhibition curve with a large enough effect; also: nearly all actives have a fitted effect of over 70% in size
# Target sequence (Q9UGL1 whole entry, looked up): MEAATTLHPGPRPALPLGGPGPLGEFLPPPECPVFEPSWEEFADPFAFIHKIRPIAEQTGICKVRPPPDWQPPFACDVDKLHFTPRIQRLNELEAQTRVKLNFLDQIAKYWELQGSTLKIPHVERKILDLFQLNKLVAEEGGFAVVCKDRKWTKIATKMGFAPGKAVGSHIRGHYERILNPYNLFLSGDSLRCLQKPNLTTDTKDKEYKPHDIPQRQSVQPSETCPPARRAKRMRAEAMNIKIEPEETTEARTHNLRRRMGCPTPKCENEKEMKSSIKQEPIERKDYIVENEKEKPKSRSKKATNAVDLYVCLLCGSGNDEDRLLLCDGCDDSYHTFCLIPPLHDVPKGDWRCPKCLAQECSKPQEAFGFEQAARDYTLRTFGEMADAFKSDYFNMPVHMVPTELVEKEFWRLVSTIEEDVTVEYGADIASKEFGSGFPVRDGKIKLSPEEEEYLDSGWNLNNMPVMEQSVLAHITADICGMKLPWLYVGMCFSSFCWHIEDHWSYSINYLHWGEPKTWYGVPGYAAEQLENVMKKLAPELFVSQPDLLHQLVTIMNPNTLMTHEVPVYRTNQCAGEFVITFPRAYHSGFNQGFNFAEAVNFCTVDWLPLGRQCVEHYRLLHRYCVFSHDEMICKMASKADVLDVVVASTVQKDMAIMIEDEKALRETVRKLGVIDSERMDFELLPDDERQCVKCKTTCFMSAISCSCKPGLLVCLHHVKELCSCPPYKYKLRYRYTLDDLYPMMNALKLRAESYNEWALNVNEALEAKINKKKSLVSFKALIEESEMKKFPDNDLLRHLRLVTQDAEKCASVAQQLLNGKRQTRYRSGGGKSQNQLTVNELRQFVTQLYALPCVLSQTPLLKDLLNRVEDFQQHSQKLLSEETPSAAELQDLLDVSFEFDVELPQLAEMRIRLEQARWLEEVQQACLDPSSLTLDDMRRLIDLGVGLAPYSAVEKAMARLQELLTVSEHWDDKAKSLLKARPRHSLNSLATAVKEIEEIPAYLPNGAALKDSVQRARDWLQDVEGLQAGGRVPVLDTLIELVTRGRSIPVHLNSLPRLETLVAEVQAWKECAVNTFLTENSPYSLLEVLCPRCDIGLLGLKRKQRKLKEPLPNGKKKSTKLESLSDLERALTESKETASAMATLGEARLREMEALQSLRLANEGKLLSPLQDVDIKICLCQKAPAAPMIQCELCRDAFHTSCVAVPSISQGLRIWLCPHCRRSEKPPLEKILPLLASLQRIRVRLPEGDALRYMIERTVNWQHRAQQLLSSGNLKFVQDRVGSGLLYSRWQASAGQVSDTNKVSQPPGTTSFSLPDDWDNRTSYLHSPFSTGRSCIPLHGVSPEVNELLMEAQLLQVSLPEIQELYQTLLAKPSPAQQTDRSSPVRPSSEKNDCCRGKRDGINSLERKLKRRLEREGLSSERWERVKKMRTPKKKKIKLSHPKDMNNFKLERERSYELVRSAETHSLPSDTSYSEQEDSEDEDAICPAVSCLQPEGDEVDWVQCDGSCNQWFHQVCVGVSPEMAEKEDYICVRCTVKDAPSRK
#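 Here, H3K4me3 peptide (12.5 µM in substrate mix) is demethylated by KDM5BΔAP, 200 nM final, after 10 min compound exposure. Formaldehyde product is coupled through FDH (0.25 U/mL in mix) to NADH fluorescence; 30-min ΔRFU feeds dose-response curves.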
# A number is an active result; – = inactive. The sample as a whole holds a higher share of hits than the screen did.
SMILES,KDM5B inhibitor
C/C(=N\NC(=O)c1cccs1)c1ccc(Br)cc1,–
Nc1nc(SCC(=O)NCc2ccc(Cl)cc2)n[nH]1,–
O=C1NCc2ccccc2CC12CCN(Cc1ccccc1C(F)(F)F)C2 (centres undefined),–
O=C(NCCc1ccccc1F)c1nc2sccn2c1Br,–
O=C(c1ccc(F)cc1)N(Cc1ccco1)C1CC1,–
CC(C)N1CCC(N2CCCC(N3CCN(c4cccc(C(F)(F)F)c4)CC3)C2)CC1 (centres undefined),–
CC(C)(C)c1cc(C(=O)N2CCN(c3ncccn3)CC2)nn2cccc12,–
CC(C)C[C@@H]1N[C@H](C(=O)NC(C)C)Cc2cn(Cc3ccncc3)c3cccc1c23,–
CCCCOC(=O)/C(C#N)=C/c1c[nH]c2ccccc12,–
O=C(Nc1ccccc1C(=O)N1CCOCC1)c1cccc(Br)c1,–
Clc1ccc(-c2nnc([C@H]3CCN(Cc4ccco4)C3)o2)cc1,–
Cc1ccc(NC(=O)c2cc3c(N(C)Cc4ccccc4)nc(C)cn3n2)c(F)c1,10µM
COc1cccc(CCNC(=O)c2c(C)noc2-c2ccc3c(c2)OCO3)c1,14µM
Cc1ccsc1C(=O)OCC(=O)NC(=O)NC(C)(C)C,–
COC[C@@H]1CN(c2ncccn2)C[C@H]1C(=O)NCc1ccccn1,14.1µM
O=C(c1nnn2cc(-c3ccc(F)cc3)[nH]c(=O)c12)N1CCOCC1,32µM
CCNC(=O)N1CCC(c2noc(-c3ccncc3)n2)C1 (centres undefined),–
CCCC(C)N1CC2(CCN(C(=O)c3cc(Cl)ccc3C)CC2)OC1=O (centres undefined),–
COc1ccccc1CCN1CCC(CN(C)C(=O)CCc2ccccc2Cl)CC1,–
COc1cc(CN2CCC3(CC2)CN(c2ccncn2)CC3CO)ccc1F (centres undefined),–
O=C(c1cnn(-c2ccccc2F)c1-n1cccc1)N1CCN(c2ccccc2)CC1,–
O=C(c1ccc2cccnc2c1O)N1CCCC(CCc2ccccc2F)C1 (centres undefined),11µM
CC1(C)NC(=O)N(CCC(=O)N2CCc3c(nc4cc(-c5ccccc5)[nH]n4c3=O)C2)C1=O,28µM
Cc1nnc2n1CCC(NC(=O)NCc1ccco1)CC2 (centres undefined),–
COCC1CCN(c2ncc(C(C)(C)C(=O)O)c(N3CCOCC3)n2)CC1,–
SMILES,KDM5B inhibitor
O=C(CCS(=O)(=O)Cc1ccccc1)Nc1cc(F)cc(F)c1,–
Cc1cccnc1CN(C)C(=O)c1ccc2nc(-c3ccccc3)cn2c1,28µM
CCC1CCCCN1CCCNC(=O)c1sc2nc(C)cc(C)c2c1-n1cccc1 (centres undefined),–
COc1ccc(S(=O)(=O)N2CC(Oc3ccccc3-c3noc(C)n3)C2)cc1,–
CC(C)c1ccc(C(C)NC(=O)Cc2cccs2)cc1 (centres undefined),–
Cc1noc(-c2ccc(OC3CN(C(=O)Nc4cccc(F)c4)C3)cc2)n1,–
Cc1cc(C(=O)NCCC(c2ccccc2)c2ccccc2)c2ccccc2n1,–
COCC(=O)N[C@@H]1CN(S(C)(=O)=O)CC[C@@H]1c1nc(C)no1,–
COc1cc2c(cc1OC)C(CNC(=O)C1CC1)N(C(=O)NC(C)C)CC2 (centres undefined),–
COc1cc(F)ccc1-c1cc(C(=O)NCCc2cnc[nH]2)c2c(c1)N(C)CCO2,39.8µM
Cc1nc(C2(C)CCN(C(=O)c3ccc(Cc4c(C)noc4C)o3)CC2)no1,–
CC(C)CNC(=O)C1COC2(CCC(C)CC2)N1C(=O)c1cccc([N+](=O)[O-])c1 (centres undefined),–
O=C(Nc1ccc(C(=O)N2CCCC2)cc1)c1cccc(C(F)(F)F)c1,–
COc1ccccc1N1CCN(C(=O)C(C)Sc2nc(Cl)nc3nc[nH]c23)CC1 (centres undefined),–
CCCCN1CCc2c(c3ccccc3n2Cc2ccccc2)C1,–
CCOc1ccccc1NC(=O)Cn1c(=O)c(-c2noc(C)n2)c2n(c1=O)CCCC2,–
O[C@H]1[C@H](NCc2ccc(Cl)cc2)[C@@H](c2ccc(N3CCOCC3)nc2)C[C@H]1O,40µM
COc1ccc(NC(=O)c2ccc(Cn3ccn4nc5c(c4c3=O)CCCC5)cc2)cc1,–
O=C(O)c1cc2c(c(S(=O)(=O)Nc3cccc(Cl)c3F)c1)CCC2,–
CCC1(CC)CC1C(=O)N1CCc2onc(-c3cccc(F)c3)c2C1 (centres undefined),–
CC(C)OC(=O)NCCOC(N)=O,–
O=C(CSC12CC3CC(CC(C3)C1)C2)NC1CCCN(c2ncccn2)C1 (centres undefined),–
COc1ccc(F)cc1-c1cccc(C(=O)O)c1,–
CCCc1noc(-c2ccn3c(CNC(=O)c4ccc(C)c(C)c4)nnc3c2)n1,4.5µM
Cn1nccc1C(=O)N1CCOc2ccc(CN3CCc4ccccc4C3)cc2C1,–
SMILES,KDM5B inhibitor
CC(C)c1cc(C(=O)N2CCC(C(=O)N3CCCCCC3)CC2)c2ccccc2n1,–
Cc1nccn1CCCN1CCC2(CC1)C(C(=O)O)CC(=O)N2C (centres undefined),–
CC(C)N(Cc1ccccc1)C(=O)CCn1cnc2c1c(=O)n(C)c(=O)n2C,–
c1ccc(-c2ccnc(NCC(c3ccncc3)N3CCOCC3)n2)nc1 (centres undefined),–
COc1ccc(C(=O)N2C[C@@H]3OCC(=O)N(CC4CCCCC4)[C@@H]3C2)cc1,–
CCCCn1nc(C(=O)Nc2nc3c(s2)CCCCC3)c2ccccc2c1=O,–
CC(C)NC(=O)C1(C)CN(Cc2ccccc2)Cc2ccc(N3CCOCC3)nc21 (centres undefined),28.2µM
C=CCOc1cccc(-c2nnc(CCC(=O)NC(C)c3ccccc3)c(=O)[nH]2)c1 (centres undefined),–
Cc1ccc([S+](=O)([O-])c2nnn3c2nc(NCc2ccncc2)c2ccccc23)cc1C,89.1µM
Cc1cc(-c2cc3c(cn2)CN(CC2CCOCC2)CCN3)ccn1,35.5µM
CC(=O)c1c(C)[nH]c(C(=O)Cn2nnc(-c3ccc(C(C)C)cc3)n2)c1C,–
Cn1ccnc1C(O)(CC(=O)Nc1ccccc1)C(F)(F)F (centres undefined),–
COCCOC1CCN(C(=O)CCc2nc3ccccc3s2)CC1,–
CCN(CC)C(=O)c1cccc(NC(=O)Cc2c[nH]c3ccccc23)c1,–
CCCN(CCC)CCNC(=O)COCc1cc(-c2cccs2)on1,–
O=C(Nc1ccc(N2CCOCC2)c(Cl)c1)c1cccc2ccccc12,–
Cc1cccc(NC(=O)N2CC(Oc3ccc(-c4nc(-c5ccccc5)no4)cc3)C2)c1,13µM
COc1cccc(-c2ccnc(-c3nnc(C)n3Cc3ccccc3)c2)c1,35µM
N#CCSc1nc2cc(C(=O)NCc3ccccc3)ccc2c(=O)n1CCc1ccccc1,–
COC(=O)c1ccc(NC(=O)N2CCn3nnc(CCC(=O)N4CCCC4)c3C2)cc1,–
COCC1CN(C(=O)c2ocnc2C)CC12CCNCC2 (centres undefined),–
c1ccc(-c2cc(NC3CCCC3)nc3ccccc23)cc1,–
O=C1NCCN2CC3(CCN(C(=O)c4ccco4)CC3)CC12 (centres undefined),28.2µM
COc1ccc(C(=O)N[C@@H]2CCC[C@@H]2C(=O)NCc2ccc(C)o2)cc1,–
CCOc1ccc(-c2cc3c(=O)n(CCNC(=O)Cc4ccccc4C)ccn3n2)cc1,22µM
